This note sets out measurements from PubChem BioAssay.

Calls of active or inactive are those of the source.

Assay [1] deals with Plasmodium falciparum Sir2 (PF13_0152, Sir2A). In words: pfSir2 binders on small-molecule microarrays, primary screen, biochemical, small-molecule microarray, 635 nm fluorescence (AID 1098).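 Further: score merges spot fluorescence intensity with its signal-to-noise ratio.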 The conditions noted are these: small-molecule microarray binding, fluorescence 635 nm; higher = more signal.
Assay [2] is described as follows: small-molecule microarray binders of probe aDKK1, primary screen, biochemical, biotinylated probe, 635/667 nm fluorescence (AID 1099).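 Further: score merges 667nm spot fluorescence with signal to noise across triplicate slides; reference of the scale not given here.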 Conditions: higher = more signal.
Assay [3] is described as follows: small-molecule microarray binders of probe aCHRDL2, primary screen, biochemical, biotinylated probe, 635/667 nm fluorescence (AID 1100). The conditions noted are these: higher = more signal.
A short description of assay [4]: splicing luciferase reporter signal modulators, primary screen, spliceosome inhibition project, cell-based, HEK293, splice +/- reporter (AID 1101).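 Further: HEK293 cells carrying a splicing-competent luciferase reporter gene; test concentration not given here.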 The conditions noted are these: luminescence, 24 h, higher = more signal, called active from +8 up or from −8 down.
The target of assay [5] is Fibroblast growth factor 10 (Homo sapiens) (UniProt O15520). Kind of assay: FGF10 binders on small-molecule microarrays, primary screen, biochemical, small-molecule microarray, 635 nm fluorescence (AID 1102). The conditions noted are these: FGF10 binding, fluorescence 635 nm, higher = more signal.
Fibroblast growth factor 10 (Homo sapiens), sequence (O15520 whole entry, looked up): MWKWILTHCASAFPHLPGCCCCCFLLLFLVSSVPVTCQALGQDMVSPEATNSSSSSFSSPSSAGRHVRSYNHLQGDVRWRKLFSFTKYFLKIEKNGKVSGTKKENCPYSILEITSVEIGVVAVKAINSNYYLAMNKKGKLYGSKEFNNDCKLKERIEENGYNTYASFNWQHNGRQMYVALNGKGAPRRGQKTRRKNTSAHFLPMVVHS
Assay [6] has as its system glycogen synthase kinase-3 (GSK3A per assay name; protocol says GSK3B). Kind of assay: GSK3 binders on small-molecule microarrays, primary screen, biochemical, small-molecule microarray, 635 nm fluorescence, GSK3A (AID 1103). Further: the record names both GSK3A and GSK3B. The conditions noted are these: small-molecule microarray binding, fluorescence 635 nm; higher = more signal.
Assay [7] addresses Epidermal growth factor receptor (Homo sapiens) (UniProt P00533). Kind of assay: EGFR binders on small-molecule microarrays, primary screen, biochemical, small-molecule microarray, 635 nm fluorescence (AID 1104).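 Further: score merges 667 nm emission intensity with spot signal to noise over triplicate slides.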 The conditions noted are these: EGFR binding, higher = more signal.
Assay [8] deals with Follistatin-related protein 3 (Homo sapiens) (UniProt O95633). Kind of assay: FSTL3 binders on small-molecule microarrays, primary screen, biochemical, small-molecule microarray, 635 nm fluorescence (AID 1105).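 Further: score merges emission near 667 nm and signal to noise per printed spot across three slides.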 The conditions noted are these: FSTL3 binding, higher = more signal.
Follistatin-related protein 3 (Homo sapiens), sequence (O95633 whole entry, looked up): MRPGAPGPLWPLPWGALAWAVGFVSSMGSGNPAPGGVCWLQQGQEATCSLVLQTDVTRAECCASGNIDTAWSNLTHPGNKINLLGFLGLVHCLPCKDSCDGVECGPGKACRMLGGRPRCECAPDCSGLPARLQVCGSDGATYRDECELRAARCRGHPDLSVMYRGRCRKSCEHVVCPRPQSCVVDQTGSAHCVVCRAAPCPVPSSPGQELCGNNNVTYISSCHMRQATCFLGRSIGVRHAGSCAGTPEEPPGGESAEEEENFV
Assay [9] concerns the target Dickkopf-related protein 1 (Homo sapiens) (UniProt O94907). Kind of assay: DKK1 binders on small-molecule microarrays, primary screen, biochemical, small-molecule microarray, 635 nm fluorescence scan (AID 1106).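 Further: score merges emission near 667 nm with signal to noise over three replicate slides.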 The conditions noted are these: DKK1 binding, higher = more signal.
For assay [10], the system named is Inhibin beta A chain (activin A). In words: INHBA (activin A) binders on microarrays, primary screen, biochemical, small-molecule microarray, 635 nm fluorescence scan (AID 1107).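 Further: mouse activin A protein probed at 4.33 µg/mL on printed slides; score merges bound-protein fluorescence near 667 nm with spot signal-to-noise.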 Conditions: small-molecule microarray binding, higher = more signal.

Epidermal growth factor receptor (Homo sapiens), sequence (P00533 whole entry, looked up): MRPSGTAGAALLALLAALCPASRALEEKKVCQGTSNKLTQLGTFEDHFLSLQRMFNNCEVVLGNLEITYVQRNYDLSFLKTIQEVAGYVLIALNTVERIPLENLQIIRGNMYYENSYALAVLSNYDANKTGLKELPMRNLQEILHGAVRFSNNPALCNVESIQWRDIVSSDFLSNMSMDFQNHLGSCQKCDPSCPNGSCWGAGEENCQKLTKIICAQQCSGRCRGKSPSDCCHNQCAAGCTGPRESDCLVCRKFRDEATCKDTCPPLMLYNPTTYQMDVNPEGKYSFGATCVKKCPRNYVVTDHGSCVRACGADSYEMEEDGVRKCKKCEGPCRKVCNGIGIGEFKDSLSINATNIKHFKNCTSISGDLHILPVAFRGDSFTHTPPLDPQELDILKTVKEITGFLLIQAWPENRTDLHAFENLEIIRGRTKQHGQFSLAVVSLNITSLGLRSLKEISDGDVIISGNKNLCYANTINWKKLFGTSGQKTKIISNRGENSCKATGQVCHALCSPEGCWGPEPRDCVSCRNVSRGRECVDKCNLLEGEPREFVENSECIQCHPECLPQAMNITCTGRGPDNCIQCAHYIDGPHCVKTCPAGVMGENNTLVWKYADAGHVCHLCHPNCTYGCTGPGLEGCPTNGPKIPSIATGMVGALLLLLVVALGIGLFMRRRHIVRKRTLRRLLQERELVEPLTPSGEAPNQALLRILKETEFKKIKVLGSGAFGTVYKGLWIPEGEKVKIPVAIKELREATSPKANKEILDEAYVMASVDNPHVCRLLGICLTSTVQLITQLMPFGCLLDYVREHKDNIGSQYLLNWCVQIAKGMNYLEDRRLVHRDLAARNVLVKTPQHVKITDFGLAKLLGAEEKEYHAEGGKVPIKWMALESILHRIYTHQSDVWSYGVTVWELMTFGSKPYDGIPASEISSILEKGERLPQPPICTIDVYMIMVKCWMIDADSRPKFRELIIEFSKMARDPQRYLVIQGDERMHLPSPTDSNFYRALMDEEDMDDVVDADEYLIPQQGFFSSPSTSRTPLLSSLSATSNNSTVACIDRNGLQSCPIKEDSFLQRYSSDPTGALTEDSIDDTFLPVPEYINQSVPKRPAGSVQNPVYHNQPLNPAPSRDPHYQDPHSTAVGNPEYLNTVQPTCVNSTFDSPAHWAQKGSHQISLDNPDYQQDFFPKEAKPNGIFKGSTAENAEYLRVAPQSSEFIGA
Dickkopf-related protein 1 (Homo sapiens), sequence (O94907 whole entry, looked up): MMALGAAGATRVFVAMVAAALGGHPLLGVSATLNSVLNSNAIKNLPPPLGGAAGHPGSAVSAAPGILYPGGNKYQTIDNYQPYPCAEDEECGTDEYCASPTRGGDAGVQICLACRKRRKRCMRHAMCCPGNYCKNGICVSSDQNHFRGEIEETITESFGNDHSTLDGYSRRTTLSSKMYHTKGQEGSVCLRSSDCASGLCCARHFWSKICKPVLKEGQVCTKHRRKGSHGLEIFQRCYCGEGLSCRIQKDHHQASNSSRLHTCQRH

As for `O=C1O[C@@H](c2ccccc2)[C@@H](c2ccccc2)N2[C@@H](c3ccc(O)cc3)[C@]3(C(=O)Nc4ccccc43)[C@@H](C(=O)NC[C@H](O)c3ccccc3)[C@H]12`, the composite z-score in assay [1] is 0.851; in [2] it was -0.139; in [3], 0.0547; in [5], 0.117; in assay [6] it was -1.28; in assay [7], 0.249. Also, the composite z-score in assay [8] is 0.244; in [9], 0.259; in assay [10], -0.297. Besides, the z-score in assay [4] is 0.576 (inactive).

Consider `Cc1ccc(N2C(=O)c3ccccc3[C@](C)(C(=O)NCCN3CCOCC3)[C@@H]2c2ccc(CO)cc2)nc1`, for which the composite z-score in assay [1] is 0.0614; in [2] it was 0.0511; in assay [3] it was 0.858; in [5] it was -1.01; in assay [6], -1.73; in assay [7], -1.41. The figures for the composite z-score in [8], in assay [9] and in assay [10] were -1.74, -0.979 and -0.472, respectively. For the same molecule, the z-score in assay [4] was 0.219 (inactive).

As for `COc1c(C)cc(-c2cc3c(c(-c4ccccc4)n2)[Si](C(C)C)(C(C)C)O[C@H]3c2ccccc2)cc1C`, the composite z-score in assay [1] was -0.14; in [2], -0.16; in assay [3], -0.327; in assay [5], 0.397; in assay [6], 0.02; in [7] it was 0.0111. In addition, the composite z-score is 0.168 in assay [8], 0.211 in [9] and 0.0244 in [10]. The z-score in assay [4] was 0.139 (inactive).

Turning to `CN(C)CCCC[C@@H]1NC(=O)[C@@H]2C[C@H](C(=O)NCc3ccc(F)cc3)[C@H](c3cccc(OCCO)c3)N2C1=O`, the composite z-score amounted to 1.17 in assay [1]; 0.0666 in assay [2]; 0.0708 in assay [3]; 1.36 in assay [5]; 0.833 in [6]; 0.267 in assay [7]. Further, the composite z-score in assay [8] is 1.17; in assay [9], 0.314; in assay [10], -0.218. Also, the z-score in [4] was -0.815 (inactive).

On to `NC(=O)NCC#Cc1ccc2c(c1)[C@]1(C(=O)N2)[C@H](c2ccc(O)cc2)N2[C@H](c3ccccc3)[C@H](c3ccccc3)OC(=O)[C@H]2[C@@H]1C(=O)N1CCN(c2ncccn2)CC1`, for which the composite z-score in assay [1] is 0.681; in [2], 0.337; in [3], 0.372; in assay [5], 0.602; in assay [6] it was -0.398; in assay [7], -0.232. The composite z-score in assay [8] is -0.483; in assay [9] it was -0.122; in [10], 0.862. In addition, in [4], the z-score was -0.0492 (inactive).

Regarding `C=C(C(=O)CC[C@@H](OC(C)=O)c1ccc(OCCO)cc1)C(C)C`, the composite z-score in assay [1] is 0.167; in assay [2], -0.0523; in [3], 0.104; in assay [5], 1.57; in assay [6], -0.117; in [7], -0.544. Further, the composite z-score was -0.152 in [8], -0.207 in assay [9] and 0.815 in assay [10]. Moreover, in assay [4], the z-score was 1.02 (inactive).

As to `C=CC[C@@]1(C(=O)NCc2ccccc2)N=C(c2ccc(OCCCO)cc2)O[C@@H]1c1ccccc1CN=[N+]=[N-]`, the composite z-score in assay [1] is 1.1; in assay [2], 0.9; in assay [3] it was 0.953; in assay [5], 1.15; in assay [6], 0.0389; in [7], -0.282. The values for the composite z-score in assay [8], in assay [9] and in assay [10] were 0.849, 0.0805 and 0.835, respectively. Further, the z-score in assay [4] is 0.147 (inactive).

With `O=C(NCc1ccccc1)[C@@H]1c2ccccc2C(=O)N(C2CCCCC2)[C@H]1c1ccc(CO)cc1`, the composite z-score in assay [1] is 0.88; in [2] it was -0.709; in assay [3], 0.0028; in assay [5], 0.686; in assay [6], 0.0662; in [7], -0.241. In addition, the composite z-score in assay [8] is 0.707; in [9] it was -0.327; in assay [10] it was -0.224. The z-score in [4] is 0.365 (inactive).

For `COC(=O)c1c2oc(c1C(=O)OC)C(=O)N[C@H](Cc1ccccc1)Cn1nncc1C1(CCCCC1)NC(=O)N[C@H](CO)CC2`, the composite z-score in assay [1] is 0.0465; in [2], 0.026; in assay [3], -0.485; in [5] it was 0.0778; in assay [6] it was 0.129; in assay [7], 0.0246. Also, the composite z-score is 0.402 in [8], 0.452 in [9] and 0.006 in [10]. The z-score in assay [4] is -1.46 (inactive).

Regarding `CCCNC(=O)[C@@]1(C)c2ccccc2C(=O)N(Cc2ccc(OC(F)(F)F)cc2)[C@H]1c1ccc(CO)cc1`, the composite z-score in [1] is 1.57; in [2] it was 0.0743; in [3] it was 0.666; in assay [5], 0.0672; in assay [6], 0.0816; in [7], -1.02. Moreover, the composite z-score in [8] is -0.401; in assay [9], -0.977; in [10] it was 0.427. Also, in assay [4], the z-score is -0.129 (inactive).

`COc1ccc([Si](C)(C)[C@@H]2[C@@H](CC(=O)N3Cc4ccccc4C[C@H]3CO)O[C@]3(C(=O)N(Cc4cccc(N5C(=O)COc6ccccc65)c4)c4ccccc43)[C@H]2C)cc1`: the composite z-score in assay [1] is 0.321; in assay [2], 0.542; in assay [3] it was -0.602; in assay [5], 0.904; in assay [6], 0.901; in assay [7], 0.925. Moreover, the values for the composite z-score in [8], in [9] and in assay [10] were 1.13, 1.01 and 0.729, respectively. For the same molecule, in [4], the z-score was -1.82 (inactive).

For the molecule `COc1ccc(C(=O)Nc2cccc(CN3C(=O)[C@@]4(O[C@@H](CC(=O)N5Cc6ccccc6C[C@H]5CO)[C@H]([Si](C)(C)c5ccc(OC)cc5)[C@H]4C)c4ccccc43)c2)cc1`, the composite z-score in [1] was 1.42; in [2], -0.287; in [3], -0.0642; in [5] it was 0.639; in [6], 0.363; in assay [7] it was 0.978. The composite z-score in assay [8] turned out to be 1.24; in [9], 1.11; in assay [10] it was 0.551. In addition, the z-score in assay [4] is -1.14 (inactive).

Take `C=CCC(OC(C)=O)[C@@H]1[C@@H](N(Cc2cc3ccccc3o2)C(=O)c2cccc3ccccc23)c2cc(OCCCO)ccc2N1C(=O)Cc1ccc2ccccc2c1` (stereo not given in full): the composite z-score in assay [1] was 0.53; in assay [2], 0.224; in assay [3], 0.471; in assay [5] it was 0.0259; in assay [6], -0.925; in assay [7], -0.221. Further, the composite z-score in assay [8] is 0.0969; in [9], -0.0207; in assay [10] it was 1.02. In assay [4], the z-score is -0.904 (inactive).

In the case of `O=C1C2C=CC(C(O)CCc3ccccc3)N(Nc3ccccc3)C2C(=O)N1c1ccccc1` (stereo not given), the composite z-score is 0.692 in assay [1]; 1.18 in assay [2]; 1.29 in assay [3]; 0.714 in assay [5]; 1.26 in [6]; -0.0133 in assay [7]. Also, the composite z-score in assay [8] is 0.425; in assay [9] it was -0.194; in assay [10], 0.205. In addition, in [4], the z-score was 0.35 (inactive).
